Shown is part of a subset that was picked to be rich in hits.
Pf Dd2 inh = qHTS Primary assay for Inhibitors of Plasmodium falciparum Dd2 growth in vitro; P. falciparum Dd2 growth, SYBR Green, 72 h; Potency, µM (series often up to 28.9 µM), for the others: top-dose activity, negative = inhibition, hits mostly inhibitors; 120,000 compounds, 4.3% hits; active = well fitted inhibition curve with a large enough effect;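 note: plate controls were DMSO vehicle for no effect and reference drug for full effect; nearly all actives have a fitted effect of over 65% in size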
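Infected erythrocytes (Dd2, 0.3% parasitemia, 2.5% hematocrit final) are added to compound in RPMI-1640/Albumax II medium, grown 72 h at 37C in low oxygen, then lysed with saponin/Triton-X containing SYBR Green and read by fluorescence.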
* = called active by the depositor; i = inactive; [ ] = dose if it differs, or a comment. Potency is the fitted concentration of half-maximal effect.

SMILES	Pf Dd2 inh
O=C(Nc1ccccc1)N[C@H]1CO[C@H]2[C@@H]1OC[C@H]2OC(=O)Nc1ccccc1	-1%[44.1 µM]
CCc1nn(CC(=O)NCCCN2CCN(C)CC2)c(=O)c2cc3occc3n12	57%
CC(C)(C)c1cc(C[C@H]2CNCC[C@H]2CC(=O)N2CCC(Cc3ccccc3)CC2)no1	7.9µM*
COc1cccc(CN2C[C@@H](F)[C@@H](OCc3nc4ccccc4o3)C2)n1	i
O=C1Nc2ccccc2CN(Cc2ccncc2)C12CCNCC2	1%
Cc1cccc(C)c1NC(=O)c1cccc(CN2CCCC2C)c1 (configuration not stated)	10µM*
Cc1c(Cl)cccc1-n1ncc(C(=O)NC2CCCCC2)c1C1CCN(C(=O)OC(C)(C)C)CC1	i
COCCNC(=O)CCc1c(C)nn(-c2ccc(F)cc2)c1Oc1ccccc1C	-8%
Cc1ccoc1C(=O)N1CCc2c(nc(-c3cccnc3)nc2N(C)C)C1	i
COCC(=O)NC[C@H]1O[C@H](Cc2cc(-c3ccccn3)on2)CC[C@@H]1O	-14%[44.1 µM]
Cc1ncc2c(c1CNC(=O)c1cc(F)cc(Cl)c1)CCNC2	-16%
Cc1cccc(C(=O)N2CCCC(c3noc(COc4ccccc4)n3)C2)c1 (configuration not stated)	2%
O=C(NC1CCc2n[nH]c(=O)n2CC1)c1ccc2ccccc2n1 (configuration not stated)	i
CCc1nc2c(c(-c3ccc(O)cc3)n1)CCN(Cc1ccncc1)CC2	i
COc1cc(C(=O)N2CCN(c3cc(-c4cccs4)[nH]n3)CC2)cc(OC)c1OC	i
COc1ccc(-c2noc(-c3cccn3CC(=O)Nc3cc(Cl)c(OC)cc3OC)n2)cc1F	27%
COC[C@@H]1CN(C(=O)c2ccco2)C[C@H]1c1nc(C2CC2)no1	0%
COc1cccc(Nc2ccc3c(n2)C(C)(C(=O)NCc2ccco2)CN(C)C3)c1 (configuration not stated)	-16%[44.1 µM]
COc1cccc(NC(=O)N2CCCC3(C2)Nc2cccnc2NC3=NC2CCCC2)c1 (configuration not stated)	-1%[5.79 µM]
Cc1ccc(-n2c(C3CCN(C(=O)c4ccc(C)nc4)CC3)n[nH]c2=O)cc1	-13%
COc1ccc(-c2noc(N3CCC(C(=O)Nc4ccc(F)cc4Cl)CC3)n2)cc1	38%
O=C(NCCc1ccccc1)[C@@H]1C[C@@H](c2ccc(F)cc2)N([S+](=O)([O-])c2cccnc2)C1	i
Cc1cccc(-n2ncc(C(=O)NCc3ccco3)c2C2CCN(C(=O)OC(C)(C)C)CC2)c1	11µM*
Cn1cnc(C(=O)N2CCCN(S(=O)(=O)c3ccccc3)CCC(=O)NCC2)c1	-6%
CCc1nc2cc(N3CCC(C(=O)NCc4cc(F)cc(F)c4)CC3)cnc2nc1CC	i
SMILES	Pf Dd2 inh
CCC(C)NC(=O)CSc1c2c(nc3cc(Cl)ccc13)CCCC2 (configuration not stated)	-9%
O=C1[C@H]2CN(Cc3ccc(Br)cc3)C[C@H]2C(=O)N1CCc1ccccc1	-12%
Cc1ccc(C(=O)NC(C(=O)N2CCCC2)C2CCN(C(=O)c3ccccc3F)CC2)cc1 (configuration not stated)	i
Cc1nn(-c2ccc(C(F)(F)F)cc2)c(C)c1[C@@H]1C=C[C@@H](NC(=O)Nc2ccccc2)C1	11µM*
Cc1ccc(CC(=O)N2CCC(c3n[nH]c(=O)n3-c3ccccc3)CC2)cc1	i
CCn1cc(CN2CCCN(S(=O)(=O)c3ccccc3)CCC(=O)NCC2)c(C)n1	-18%
Cc1ccc(CN2CCSc3ccc(C(=O)Nc4ccc(Cl)cc4)cc32)cc1	7.9µM*
O=C(Cn1cccc1-c1nc(-c2ccc(F)cc2)no1)Nc1ccc(Cl)cc1	144%
CS(=O)(=O)N1C[C@H]2CCN(C(=O)Cc3ccccc3Cl)C[C@H]21	-1%
O=C(NCC(c1cccnc1)N1CCN(Cc2ccccc2)CC1)C(=O)Nc1ccc(Cl)cc1 (configuration not stated)	14µM*
Cc1cc(C)c2c(CC(=O)N[C@@H]3CCOC[C@H]3Oc3ccccn3)coc2c1	-23%
COc1ccccc1C(=O)Nc1ccnn1C1CCN(c2cnccn2)CC1	-14%
Cc1ccc(NC(=O)Cn2c(N3CCC(C)CC3)nc(C)cc2=O)c(C)c1	i
Cc1ccc(Cl)cc1N1CCN(C(=O)C2CCN(S(=O)(=O)c3ccc4c(c3)oc(=O)n4C)CC2)CC1	i
Cc1noc(-c2cn(C3CCCN(C(=O)c4ccc(OC(F)(F)F)cc4)C3)nn2)n1 (configuration not stated)	i
O=C(CCCCCn1c(=O)[nH]c2ccccc2c1=O)N1CCN(c2cccc(C(F)(F)F)c2)CC1	-11%
COCCn1c(=O)c2c(n1Cc1ccccc1)CN(Cc1cccnc1OC)CC2	-16%[44.1 µM]
COCCC(=O)N1CCCC(Cc2nc(C3CCOCC3)no2)C1 (configuration not stated)	18%
CCCC(=O)Nc1ccc2c(c1)nc(CN1CCN(C(=O)OCC)CC1)n2C(C)C	-7%
CCOc1cc(-c2noc(-c3nnn4c3COC(c3ccc(C)cc3C)C4)n2)ccc1OC (configuration not stated)	i
COCC(=O)NC[C@@H]1C=C(C)[C@H](Cc2nc3ccccc3n2C)C[C@H]1C(C)C	10µM*
Cc1cc(C)c(NC(=O)CSc2nncn3c2cc2oc(C)cc23)c(C)c1	221%[5.79 µM]
COc1ccc(CCNC(=O)c2ccc3c(c2)N(Cc2cc(C)ccc2C)C(=O)c2ccccc2S3=O)cc1OC (configuration not stated)	4.5µM*
CCc1ncc2c(N3CC4CCC(C3)N4CC(F)(F)F)nc3ccccc3n12	3.2µM*
CC(=O)N1CCN(C(=O)C[C@@H]2CCNC[C@@H]2Cc2cc(CN3CCOCC3)on2)CC1	21%[44.1 µM]
SMILES	Pf Dd2 inh
O=C(CCN1CCCCO1)N1CCCC(N2CCN(c3ccccc3)CC2)C1 (configuration not stated)	-6%
CCc1nc(-c2c3n(c(=O)n(CC(=O)NCc4cccs4)c2=O)CCCCC3)no1	16%
CCn1nccc1C(=O)NCCn1ccn2nc(-c3ccc(C)c(C)c3)cc2c1=O	7.9µM*
O=C([C@@H]1C[C@H](F)CN1C(=O)c1cccc(C(F)(F)F)c1)N1CCCCC1	i
COc1ccc(NC(=O)c2ccc3c(c2)OCCN(c2ccccc2)C3)c(F)c1	10µM*
COc1ccc(OCC(O)Cn2c(=N)n(CCN3CCCCC3)c3ccccc32)cc1 (configuration not stated)	7.9µM*
CCOc1cc(=O)n2c(c1C(=O)Nc1cccc(Cl)c1C)CCCC2	24%
CCCCn1cc(S(=O)(=O)c2cccc(C)c2)c(=O)c2cc(F)c(N3CCOCC3)cc21	-28%
CC(C)(C)OC(=O)N1CCC(c2c(C(=O)NCc3ccc4c(c3)OCO4)cnn2-c2ccc(F)cc2F)CC1	7.9µM*
O=C(NCc1ccc(F)cc1)C1COC2(CCCCC2)N1C(=O)c1cccc(F)c1 (configuration not stated)	-11%
CN1[C@@H](CCC(=O)NCc2ccco2)CNC(=O)[C@@H]2[C@H]1CCN2Cc1ccccc1	-3%[44.1 µM]
COc1ccccc1CN1C[C@@H]2C(=O)N(Cc3ccc4c(c3)OCO4)C(=O)[C@@H]2C1	12%
Cc1ccsc1C(=O)N1CCc2onc(-c3ccc(F)c(F)c3)c2C1	-15%
Nc1c(C(=O)Nc2cccc(C(F)(F)F)c2)c2ccccn2c1C(=O)c1ccccc1	i
